Assay outcomes from PubChem BioAssay.
This is a sample that favours compounds with a hit; in the whole collection about 0.99% have one here.
TRPV1 PAM = enhances activation of the human vanilloid receptor TRPV1. TRPV1-expressing cells, Fluo-8 calcium influx, capsaicin EC20 potentiation. Q8NER1. potentiation, % at 8.33 µM. actives 0.02% (n = 320,000). AID 540277; in the data active means potentiation above about 80%; inconclusive means between about 30% and that limit
Target sequence (Q8NER1 whole entry, looked up): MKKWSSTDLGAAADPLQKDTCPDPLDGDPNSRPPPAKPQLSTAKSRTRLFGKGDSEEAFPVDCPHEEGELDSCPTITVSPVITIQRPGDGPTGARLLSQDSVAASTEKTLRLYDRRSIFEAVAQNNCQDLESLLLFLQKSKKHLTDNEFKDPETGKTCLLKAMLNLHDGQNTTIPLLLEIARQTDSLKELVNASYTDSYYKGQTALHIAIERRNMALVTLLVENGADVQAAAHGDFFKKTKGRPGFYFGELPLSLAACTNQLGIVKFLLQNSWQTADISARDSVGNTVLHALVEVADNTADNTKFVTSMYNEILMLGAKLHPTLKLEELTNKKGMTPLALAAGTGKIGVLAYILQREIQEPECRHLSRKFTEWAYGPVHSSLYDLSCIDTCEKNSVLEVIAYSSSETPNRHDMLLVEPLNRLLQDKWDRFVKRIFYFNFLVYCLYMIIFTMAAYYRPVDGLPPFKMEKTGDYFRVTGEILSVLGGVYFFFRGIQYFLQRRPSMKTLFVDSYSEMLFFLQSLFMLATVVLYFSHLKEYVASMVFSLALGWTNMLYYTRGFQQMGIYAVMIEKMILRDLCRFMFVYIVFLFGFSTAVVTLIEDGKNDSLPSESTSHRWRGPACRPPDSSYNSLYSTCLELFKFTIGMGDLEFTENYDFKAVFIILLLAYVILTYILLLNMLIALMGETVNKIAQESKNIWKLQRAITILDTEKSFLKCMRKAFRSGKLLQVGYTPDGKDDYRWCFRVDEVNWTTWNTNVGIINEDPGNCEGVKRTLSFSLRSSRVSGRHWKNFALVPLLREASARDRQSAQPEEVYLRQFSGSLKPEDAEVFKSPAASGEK
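Cells expressing TRPV1 were dye-loaded with Fluo-8 and read kinetically: 10 s baseline, 3 min after compound (agonist portion), then 2 min after EC20 capsaicin (allosteric enhancer portion). Calcium-bound dye fluorescence at 480/520 nm.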
TRPML1 inh = inhibitors of human TRPML1 channel; Q9GZU1; TRPML1-inducible cells, Ca2+ dye fluorescence, FDSS; active compounds read low; inhibition of EC80 agonist-evoked calcium signal; activity change, negative = inhibition, % (test concentration not listed); actives 0.02% (n = 390,000); in the data active means activity change below about -50%; inconclusive means between about -30% and that limit;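 further: stimulus is agonist 54-4 at its EC80 concentration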
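Calcium fluorescence in TRPML1-DL cells induced overnight with Tet: a 110 s read after compound pin addition, then a 110 s antagonist read after challenge with 54-4 at 4 uM final (EC80).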
TRPML1 ag = activates the human TRPML1 channel; Q9GZU1; TRPML1-expressing cells, Ca2+ dye fluorescence, FDSS; activation, % (concentration not given with the values); actives 0.12% (n = 410,000); in the data active means activation above about 50%; inconclusive means mostly about 30% to 49%
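TRPML1-DL cells, Tet-induced overnight (~16 h, 37 degrees C), loaded 45-90 min at room temperature with Ca8 no-wash calcium dye plus quencher. FDSS fluorescence: 10 s baseline, compound pin-transfer, 110 s agonist read, then EC80 54-4 (4uM final) and 110 s antagonist read.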
TRPV1 agonist = activates the human vanilloid receptor TRPV1; Q8NER1; TRPV1-expressing cells, Fluo-8 calcium influx, agonist mode; activation, % at 8.33 µM; actives 0.19% (n = 320,000); in the data active means activation above about 80%; inconclusive means between about 30% and that limit
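TRPV1-expressing cells were cultured overnight at 35.5C and loaded with Fluo-8 calcium dye for 40 to 90 min at room temperature. After a 10 s baseline, compound was added and calcium influx was read kinetically for 3 min (ex 480/em 520 nm).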
TRHR agonist-1 = TRH receptor (human) agonism. P34981. TRHR cells, calcium flux fluo-8, FDSS agonist mode. activation, % at 2 µM. actives 0.18% (n = 360,000); in the data active means activation above about 30%
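Steps: seed TRHR cells overnight; add fluo-8 no-wash Ca dye, RT 30 min–1.5 h; record 10 s baseline; pin-transfer compounds; monitor fluorescence 1 cycle/s for the agonist window. Calcium increases flag candidate agonists.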
TRHR enhancer-1 = allosteric enhancers of human TRH receptor; P34981; actives 0.66% (n = 360,000); enhancement, % at 2 µM; TRHR cells, fluo-8 calcium fluorescence, EC20 TRH enhancement; AID 493056; in the data active means enhancement above about 30%
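TRHR-expressing cells loaded with fluo-8 calcium dye were read kinetically (ex 480/em 530) during compound addition, then stimulated with an EC20 of TRH (10 nM final). Enhancement of the Gq-mediated intracellular calcium response was scored.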
TRHR enhancer-2 = confirmation of human TRH receptor allosteric enhancers. shares compounds with TRHR enhancer-1. TRH receptor cell assay, enhancer confirmation qHTS. activity change, negative = inhibition, % at 46.1 µM. 970 tested, under 10 active. AID 493076;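 further: compound effect scored on response to added TRH at EC20 of 10 nM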
TRHR agonist-2 = human TRH receptor agonism confirmation. shares compounds with TRHR enhancer-1. TRHR-expressing cells, agonist activation read-out. Potency, µM (doses to about 46.1 µM), actives largely listed as activators. actives 8% (n = 970). AID 493078; further: nearly all actives have a fitted effect of over 75% in size
Of the large screens only hits and unclear results are named; the others gave an inactive call (follow-up assays come after a bar, where shown). Unless noted, the call rests on the fitted dose curve; in most records, active means well fitted curve in the direction sought with a large enough effect; inconclusive means small, poorly fitted or top-dose-only effect, or another doubt; inactive means no such curve, though single readings can be large; an effect the other way counts as inactive or inconclusive.

COc1ccccc1-c1nn2c(-c3cc(C)[nH]n3)nnc2s1	none (no result: TRPV1 PAM, TRPML1 inh, TRPV1 agonist, TRHR agonist-1, TRHR enhancer-1)
CC(=Nc1cccc(O)c1)c1sc2ccccc2c1O	TRPV1 PAM inconclusive | TRHR enhancer-2 inactive | TRHR agonist-2 inconclusive
O=C(CSc1nc2c([nH]c3ccccc32)c(=O)n1-c1ccc(F)cc1)N1CCCc2ccccc21	none (no result: TRPV1 PAM, TRPV1 agonist)
O=C(C1COc2ccccc2O1)N1CCN(S(=O)(=O)c2cc(F)ccc2F)CC1 (configuration not stated)	none
c1ccc(-c2cn3nc(-c4ccccc4)c(-c4ccccc4)nc3n2)cc1	TRPML1 ag inconclusive, TRPV1 agonist inconclusive, TRHR agonist-1 50.1 | TRHR enhancer-2 inactive | TRHR agonist-2 20.6µM
Fc1ccc(C2CC(c3ccco3)=NN2c2ccccc2)cc1 (configuration not stated)	none
O=C(NC1=NCCS1)c1ccccc1Cl	none
C=C1C(=O)O[C@H]2[C@H]1[C@@H](O)CC(=C)[C@@H]1CC(=O)[C@@H](C)[C@H]21	TRHR enhancer-1 51.5 | TRHR enhancer-2 inactive | TRHR agonist-2 inactive
CCOc1ccc(C(=O)Nc2ccc(N3CCN(C)CC3)cc2)cc1[N+](=O)[O-]	TRHR enhancer-1 62.9 | TRHR enhancer-2 inactive | TRHR agonist-2 inactive
C/C(CC(=O)Nc1cccc(C(F)(F)F)c1)=N\NC(=O)Cc1ccccc1	TRHR enhancer-1 57.9 | TRHR enhancer-2 inactive | TRHR agonist-2 inactive
COc1cccc2sc(N(CCCN(C)C)C(=O)COc3ccc(Cl)cc3)nc12	TRPV1 PAM inconclusive
O=[N+]([O-])c1ccc(N2N=C(c3ccco3)CC2c2ccccc2)cc1 (configuration not stated)	none | TRHR enhancer-2 inactive | TRHR agonist-2 inconclusive
Cc1ccccc1NC(=S)N(CCN(C)C)C(C)c1cccnc1 (configuration not stated)	TRHR enhancer-1 43.1 | TRHR enhancer-2 inactive | TRHR agonist-2 inactive
Cc1cccc(N(C(=O)c2csnn2)C(C(=O)NC2CCCCC2)c2ccncc2)c1 (configuration not stated)	TRHR enhancer-1 54.5 | TRHR enhancer-2 inactive | TRHR agonist-2 inactive
O=S(=O)(c1ccc(Cl)cc1)N1CCN(S(=O)(=O)c2ccc3c(c2)OCCO3)CC1	none (no result: TRPV1 PAM, TRPML1 inh, TRPML1 ag, TRPV1 agonist)
COc1ccc(/C=N/n2c(-c3ccccc3)n[nH]c2=S)cc1	TRHR enhancer-1 48.9 | TRHR enhancer-2 inactive | TRHR agonist-2 inactive
CCCN1C(=O)/C(=C/c2ccc(N3CCOCC3)cc2)NC1=S	TRPV1 agonist inconclusive, TRHR agonist-1 47.8 | TRHR enhancer-2 inconclusive | TRHR agonist-2 16.4µM
CCOCc1c(C(=O)Nc2ccccc2N2CCN(C)CC2)oc2ccccc12	TRHR enhancer-1 43.9 | TRHR enhancer-2 inactive | TRHR agonist-2 inactive
O=C(Nc1ccc(N2CCCC2)cc1)c1ccc([N+](=O)[O-])cc1Cl	none
OCC1(CCc2ccccc2)CCN(Cc2ccccc2Cl)CC1	TRHR enhancer-1 60.3 | TRHR enhancer-2 inactive | TRHR agonist-2 inactive
Cc1nc2cc(O)ccc2n1C	TRHR enhancer-1 61.4 | TRHR enhancer-2 inactive | TRHR agonist-2 inactive
COC(=O)Cc1c(O)ccn(CCc2ccccc2)c1=O	TRHR enhancer-1 51.5 | TRHR enhancer-2 inactive | TRHR agonist-2 inactive
Clc1ccc(Oc2cnns2)cc1Cl	TRHR enhancer-1 44.3 | TRHR enhancer-2 inactive | TRHR agonist-2 inactive
CCC(Sc1nc2c(sc3ccccc32)c(=O)n1CCCC(=O)NC1CCCC1)C(=O)Nc1cccc(OC)c1 (configuration not stated)	none (no result: TRPV1 PAM, TRPV1 agonist)
O=C(Nc1ccc([N+](=O)[O-])cc1)c1nc[nH]c1C(=O)NC1CCCCC1	TRHR agonist-1 42.6 | TRHR enhancer-2 inactive | TRHR agonist-2 inactive
COc1cc(/C=C2\SC(=S)N(NC(=O)c3ccccc3O)C2=O)ccc1O	none
COc1cc(-c2c(C(C)=O)c(C)nc3c2C(=O)c2ccccc2-3)cc(OC)c1OC	none
COc1cc(/C=C2\SC(=S)N(N(C)c3ccccc3)C2=O)ccc1O	TRHR agonist-1 36.5 (no result: TRPV1 PAM, TRPV1 agonist) | TRHR enhancer-2 inactive | TRHR agonist-2 inconclusive
COc1ccc2c(C)c(C(=O)N3CCN(Cc4ccccc4)CC3)oc2c1	TRHR enhancer-1 70.2 | TRHR enhancer-2 inconclusive | TRHR agonist-2 inactive
COc1ccccc1NC(=O)COn1nnc2ccc(S(=O)(=O)N3CCOCC3)cc21	TRHR enhancer-1 59.3 | TRHR enhancer-2 inactive | TRHR agonist-2 inactive
COc1ccc(/C=C/c2cnc3ccccc3n2)cc1OC	none (no result: TRPV1 PAM, TRPML1 inh, TRPV1 agonist, TRHR agonist-1, TRHR enhancer-1)
CC(C)NS(=O)(=O)c1cc(C(F)(F)F)ccc1/C=C/C(=O)O	none (no result: TRPV1 PAM, TRPML1 inh, TRPV1 agonist, TRHR agonist-1, TRHR enhancer-1)
O=C(CSc1ccc(-c2ccc(F)cc2)nn1)N1CCOCC1	TRHR enhancer-1 49.7 | TRHR enhancer-2 inactive | TRHR agonist-2 inactive
CCN(CC)c1ccc2cc(NC(=O)CCC(=O)O)c(=O)oc2c1	TRPML1 ag inconclusive | TRHR enhancer-2 inactive | TRHR agonist-2 20.6µM
COc1ccc(C)cc1NC(=O)C(OC(=O)CNC(=O)c1ccccc1)c1ccccc1 (configuration not stated)	none (no result: TRPV1 PAM, TRPML1 inh, TRPML1 ag, TRPV1 agonist)
CC(C)(C)OC(=O)NCc1nnc(-c2nc3ccccc3[nH]2)o1	none (no result: TRPV1 PAM, TRPML1 inh, TRPML1 ag, TRPV1 agonist)
CS(=O)(=O)N1CCC(Oc2ccccc2C(=O)N2CCCCC2CO)CC1 (configuration not stated)	none
Cn1c(=O)c2c(nc(SCC(=O)Nc3ccc(F)cc3)n2Cc2ccccc2F)n(C)c1=O	none (no result: TRPV1 PAM, TRPV1 agonist)
S=C(NC1CCCCC1)N1CCN(c2ccccn2)CC1	TRHR enhancer-1 43.5 | TRHR enhancer-2 inactive | TRHR agonist-2 inactive
CC(=O)/C=C/c1ccc2c(c1)S(=O)(=O)N(C1CCCC1)[C@H]2CC(C)=O	none (no result: TRPV1 PAM, TRPML1 inh, TRPV1 agonist, TRHR agonist-1, TRHR enhancer-1)
O=C(NCc1ccccc1)C1CCCN(S(=O)(=O)c2cccc3nonc23)C1 (configuration not stated)	none
O=C(CNC(=O)c1ccc(Cl)cc1)OC(C(=O)Nc1cc(C(F)(F)F)ccc1Cl)c1ccccc1 (configuration not stated)	none (no result: TRPV1 PAM, TRPML1 inh, TRPML1 ag, TRPV1 agonist)
COCCCOc1ccnc(CS(=O)c2nc3ccccc3[nH]2)c1C (configuration not stated)	none
N#Cc1ccccc1S(=O)(=O)N1CCN(C(=O)C2COc3ccccc3O2)CC1 (configuration not stated)	TRPV1 PAM inconclusive, TRHR enhancer-1 54.1 | TRHR enhancer-2 inactive | TRHR agonist-2 inconclusive
CCOc1ccc(C(=O)Nc2ccc(N3CCN(C(C)=O)CC3)cc2)cc1[N+](=O)[O-]	none
CCC(Sc1nnc(-c2ccc(F)cc2)c(-c2ccc(F)cc2)n1)C(=O)NC1CCCC1 (configuration not stated)	none (no result: TRPV1 PAM, TRPV1 agonist)
Cc1ccc(-c2nc3nc(C)cc(N4CCN(c5cc(Cl)ccc5C)CC4)n3n2)cc1	none (no result: TRPV1 PAM, TRPV1 agonist)
